# Compound activity as filed in PubChem BioAssay.
# Shown are actives, neighbours in structure and some others; about 17% of the full set was active somewhere.
# HT1080 IDH1KD tx: kills HT-1080 cells with IDH1 knockdown; Potency, µM (highest dose often 46.1 µM), most hits filed as cytotoxic; AID 686971; 360,000 compounds, 2% hits; HT-1080 IDH1 knockdown viability, ATP luminescence, 48 h
#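 Viability of IDH1-knockdown HT-1080 fibrosarcoma cells was assessed by CellTiter-Glo after 48 h at 37 °C with titrated compound; concentration-effect curves were classified by fit quality and response size.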
# DT40 TDP1 no CPT: qHTS for Inhibitors of human tyrosyl-DNA phosphodiesterase 1 (TDP1): qHTS in cells in absence of CPT; 420,000 compounds, 15% hits; AID 686978, 2013; DT40 Tdp1-/- hTDP1 cells, no CPT, ATP luminescence, 48 h; Potency, µM (top dose mostly 46.2 µM), usual class: inhibitors; further: nearly all actives have a fitted effect of over 55% in size
#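 Chicken DT40 Tdp1-/- cells complemented with human TDP1, screened without camptothecin (DMSO vehicle only), 400 cells/well. Compounds pin-transferred, cells incubated at 37 °C for at least 48 hr. Growth read as ATP-dependent luminescence (CellTiter-Glo, 30 min at RT).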
# HT1080NT lethal: kills 2HG-producing HT-1080-NT fibrosarcoma cells; HT-1080-NT fibrosarcoma viability, CellTiter-Glo ATP luminescence, 48 h; Potency, µM (series often up to 46.1 µM), hits mostly cytotoxic; 360,000 compounds, 1.6% hits; AID 686970;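 further: NT is the 2HG producing partner of a matched IDH1 knockdown line; nearly all actives have a fitted effect of over 55% in size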
#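 Luminescent CellTiter-Glo readout after 48 hours of compound exposure at 37 degrees C defined viability of HT-1080-NT cells. Activity was normalized to DMSO wells and cell-free media wells; concentration-response curves were fitted and assigned curve classes.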
# TGFb inhibitor: TGF-b pathway inhibition. HepG2 CAGA-GFP TGF-b/SMAD3 reporter, GFP fluorescence, 18 h; TGF-beta stimulated, 500 pg/mL final. Potency, µM (highest dose often 46.1 µM), usual class: inhibitors. 410,000 compounds, 1.2% hits. AID 588855; further: nearly all actives have a fitted effect of over 65% in size
#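 HEPG2 CAGA-GFP reporter cells (1000/well, DMEM with 1% FBS) received compounds, then recombinant TGF-beta at 500 pg/mL final for 18 hours at 37 degrees C. Per-cell GFP summed per well was normalised to unstimulated and stimulated DMSO controls before curve fitting.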
# HepG2 tox: counter-screen for TGF-b inhibitors: cytotoxicity in HepG2 cells; HepG2 CAGA-GFP viability, ATP luminescence, 18 h; 410,000 compounds, 0.76% hits; AID 588856; Potency, µM (highest dose often 46.1 µM), usual class: cytotoxic
#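 CellTiter-Glo luminescence gave cytotoxicity after 18 hours at 37 degrees C. The cells were HepG2 CAGA-GFP in 1% FBS DMEM, stimulated with 500 pg/mL TGF-beta after compound addition. %Activity was normalised to no-cell wells (complete cell-killing) and DMSO (no toxicity), and curves were fitted and classified.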
# DT40 TDP1 CPT: growth inhibition of DT40 Tdp1-/-;hTDP1 cells with camptothecin (screen for TDP1 inhibitors) | chicken DT40 Tdp1-/-;hTDP1 cells + 20 nM CPT, ATP luminescence, 48 h | Potency, µM (titrated, usually from 46.2 µM), most hits filed as inhibitors | 420,000 compounds, 12% hits; further: nearly all actives have a fitted effect of over 55% in size
#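 Cell growth measured by CellTiter-Glo luminescence after a minimum 48 h, 37 C compound exposure with 20 nM CPT in Tdp1-knockout DT40 cells stably expressing hTDP1, seeded 400/well; qHTS titration format.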
# Numbers stand for hits; n = inactive; u = inconclusive; x = no result given; ! = repeats disagree; [ ] = another dose, or the depositor's remark. The call rests on the fitted dose curve; in most records, active means well fitted curve in the direction sought with a large enough effect; inconclusive means small, poorly fitted or top-dose-only effect, or another doubt; inactive means no such curve, though single readings can be large; an effect the other way counts as inactive or inconclusive.
SMILES,HT1080 IDH1KD tx,DT40 TDP1 no CPT,HT1080NT lethal,TGFb inhibitor,HepG2 tox,DT40 TDP1 CPT
CC(C)OC(=O)NCCOC(=O)Nc1ccccc1Cl,n,n,n,n,n,n
COc1ccc(NC(=O)/C=C/c2cc(Br)ccc2OC)cc1,n,21µM,n,n,n,u
O=C(CN1C(=O)C2C3C=CC(C3)C2C1=O)OCC(=O)c1ccc(Cl)c([N+](=O)[O-])c1 (stereo not drawn),n,u,n,n,n,21µM
Nc1ccccc1-n1c(=O)n(Cc2ccccc2F)c(=O)c2[nH]cnc21,n,21µM,n,n,n,u
CCC(=O)N(Cc1cc2cc(OC)ccc2[nH]c1=O)c1ccc(C)cc1,n,10µM,n,n,n,u
CSc1ccc(CCNC(=O)c2cc3c(-c4ccccc4F)nn(C)c3s2)cc1,x,u,x,n,n,u
Cc1ccc(C(C)C)c(OCC(=O)Nc2c(C(=O)c3ccccc3)oc3ccccc23)c1,x,u,x,n,n,n
COc1ccc(C(=O)N/N=C/c2ccc(OC)c(COc3c(F)c(F)cc(F)c3F)c2)cc1,n,n,n,n,n,u
CCOc1ccccc1N1CC(C(=O)N2CCc3ccccc3C2)CC1=O (stereo not drawn),n,15µM,n,n,n,16µM
CSc1nc(O)c(Nc2ccccc2)c(=O)[nH]1,n,n,n,n,n,n
OC(COc1ccc2cc(Br)ccc2c1)CN1CCOCC1 (stereo not drawn),u,u,n,n,n,18µM
Cc1cc(NC(=O)CCN2C(=O)C3C4C=CC(C4)C3C2=O)c2ccccc2n1 (stereo not drawn),n,21µM,n,n,n,u
O=C(NC1CCCC1)c1nc(-c2ccco2)oc1-c1ccccc1,n,u,n,x,x,u
CN(CC(=O)Nc1ccccc1Cl)C(=O)c1ccc(N2C(=O)CCC2=O)cc1,n,n,n,n,n,n
Cc1ccc(N2C3=C(C(=O)CC(C)(C)C3)C(c3cn(C)nc3C)C3=C2CC(C)(C)CC3=O)cc1,u,13µM,n,u,n,15µM
O=S(=O)(Nc1ncnc2scc(-c3ccc(F)cc3)c12)c1cc(F)ccc1F,n,29µM,n,u,n,u
COc1ccc(S(=O)(=O)NNC(=O)c2cc3c4ccccc4n(C)c3s2)cc1,u,4.1µM,n,n,n,2.9µM
CC(=O)c1ccc(NC(=O)CN(C)S(=O)(=O)c2cccc3nsnc23)cc1,x,n,x,n,n,n
COc1ccc(C(=O)N/N=C/c2ccc(OC)c(CN3CCCc4ccccc43)c2)cc1,n,u,n,n,n,n
O=C(CSc1ccc(-c2cccs2)nn1)Nc1cccc(F)c1,x,23µM,x,u,n,15µM
Cc1ccc(-c2onc(C)c2C)cc1S(=O)(=O)N1CCOc2ccccc21,u,21µM,u,u,n,18µM
COc1ccc(C=C2SC(=O)NC2=O)cc1OC,n,16µM,n,n,n,u
Cc1ccc(-c2cc3nc(NCCOc4ccccc4Cl)n(C)c(=O)c3s2)cc1,n,n,n,n,n,u
Cc1ccc(-c2nc(NCc3ccco3)c3ccccc3n2)cc1,n,u,u,u,n,u
Cc1ccc(C(=O)N2CCN(c3cccc(C)c3C)CC2)cc1S(=O)(=O)N1CCOCC1,n,23.1µM,n,n,n,16.4µM
SMILES,HT1080 IDH1KD tx,DT40 TDP1 no CPT,HT1080NT lethal,TGFb inhibitor,HepG2 tox,DT40 TDP1 CPT
O=C(CCc1ccccc1)N/N=C/c1cc(Br)ccc1O,u,4.1µM,u,u,n,2.6µM
Cc1cc(C)nc(NC(=O)/C=C/c2cccs2)c1,n,n,n,n,n,n
CC(=O)C[C@H]1SC[C@@H](C(C)C)N1S(=O)(=O)c1ccc(C)cc1,n,13µM,n,x,x,9.2µM
COc1ccc(CCNC(=O)c2ccc3c(c2)N(Cc2ccccc2)C(=O)c2ccccc2S3=O)cc1OC (stereo not drawn),x,11.6µM,x,n,n,16.4µM
CSCCC1NC2(C(=O)Nc3c(C)cc(Cl)cc32)[C@@H]2C(=O)N(C3CCCC3)C(=O)[C@H]12 (stereo partly drawn),n,20.6µM,n,u,n,u
C=CCNc1nc(NCCNC(C)=O)c2sc(-c3ccccc3)cc2n1,n,u,u,n,n,u
CCCSc1nc(-c2ccc(OC)cc2)cc(-c2ccccc2OC)c1C#N,x,18µM,x,u,n,u
Cc1noc(C)c1COc1cccc(C(=O)N2CCc3ccccc32)c1,n,u,n,n,n,u
OC(COc1c(F)cc(Br)cc1F)CN1CCc2ccccc2C1 (stereo not drawn),n,u,n,n,n,u
O=C(c1cc(COc2ccc(F)cc2Cl)on1)N1CCN(C2CCCCC2)C(=O)C1,n,7.3µM,n,u,n,10µM
CCOc1ccc(NC(=O)c2cnc(N3CCCCC3)c3ccccc23)cc1,x,13µM,x,n,n,21µM
Cc1ccccc1CNC(=O)c1ccc2[nH]c(C)c(C)c2c1,x,u,x,n,n,u
Cc1ccc(C)c(N2CCN(S(=O)(=O)c3ccc4c(c3)C(C)(C)C(=O)N4C)CC2)c1,n,23µM,n,u,n,u
COCC(=O)N1CCC2(CC1)CN(c1ccccc1)C2,x,n,x,x,x,u
C=CCNS(=O)(=O)c1cc(S(=O)(=O)NCC=C)c(OC)cc1OC,n,n,n,n,n,n
CCCCN1CC(COC)Oc2cccc(F)c2S1(=O)=O (stereo not drawn),n,n,n,n,n,n
COc1ccc(-c2nonc2NC(=O)c2ccco2)cc1OC,n,n,n,n,n,n
O=C(CSc1nnc(NC(=O)c2ccco2)s1)Nc1ccccc1,n,u,n,n,n,n
CCC1CSC(Nc2ccc(C(=O)/C=C/c3ccc(Oc4ccccc4)cc3)cc2)=N1 (stereo not drawn),n,16µM,n,u,n,23µM
CCC1CCc2sc(C(=O)O)cc2C1 (stereo not drawn),n,n,n,n,n,n
O=C(Cn1nc(-c2ccc(Cl)cc2)ccc1=O)NCc1ccccc1Cl,x,u,x,n,n,n
